Screening results (PubChem)
Rows were chosen to be rich in hits. Some 5.7% of all compounds tested hit in one or more screens of this group.
DAX1 inh-1 = inhibitors of DAX1 repression of SF-1 activated StAR promoter; inhibition, % at 6.8 µM; 1.1% of 370,000 active; HEK293T StAR-luciferase reporter, SF-1/DAX-1 repression relief; AID 652010;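 active means inhibition above the mean over all tested compounds plus 3 SD, cut at about 3.6% in these data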;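 further: 0% = DAX-1 cells with DMSO and 100% = cells lacking DAX-1 with DMSO; higher inhibition means more luminescence from relief of DAX-1 repression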
ssDAF12 agonist = activates DAF-12 receptor from parasite S. stercoralis; HEK293 ssDAF-12/GRIP1 lit1-tk-luc reporter, luminescence; % of 3 µM dafachronic acid response; activation, % at 6.8 µM; 1% of 370,000 active;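 active means activation above the mean over all tested compounds plus 3 SD, cut at about 0.9% in these data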;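 further: 0% = DMSO-only wells and 100% = 3 µM delta7-dafachronic acid wells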
hgDAF-12 ag = hgDAF-12 agonism, primary luciferase screen; HEK293 GAL4-hgDAF12 UAS-luciferase reporter, agonist luminescence; normalized to butyrate control; activation, % at 6.8 µM; 1.8% of 370,000 active; AID 687014;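 active means activation above a cutoff set at the mean of all screened compounds plus 3 SD, cut at about 10% in these data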;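 further: 0% = DMSO wells and 100% = sodium butyrate wells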
DAX1 inh-2 = NR0B1 (DAX1) inhibition | HEK293 Gal4-DAX1 luciferase reporter, luminescence | inhibition, % at 6.75 µM | 0.99% of 340,000 active | AID 504766;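 active means inhibition above the mean over all tested compounds plus 3 SD, cut at about 4.2% in these data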;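 further: 0% = DAX1-transfected cells with DMSO and 100% = empty-vector control cells with DMSO; inhibition shows as a rise in luminescence from relieved DAX1 repression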
hcDAF-12 act = H. contortus DAF-12 activation, primary screen; activation, % at 6.8 µM; 1.4% of 370,000 active; HEK293 hcDAF-12 lit1-tk-luc reporter, luminescence; 0% DMSO, 100% Δ7-dafachronic acid;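 active means activation above the mean of all tested compounds plus 3 SD, cut at about 5.5% in these data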;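 further: 100% = response to 3 µM Δ7-dafachronic acid high control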
AHR activator = activators of human aryl hydrocarbon receptor | AID 2796 | AHR-responsive luciferase reporter cells, luminescence | activation, % at 5 µM | 2.5% of 320,000 active; in the data active means activation above about 47%;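 further: 0% = vehicle wells and 100% = reference agonist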
AHR act confirm = confirmation of human aryl hydrocarbon receptor activators; shares compounds with AHR activator; human cells, AHR-responsive luciferase reporter, luminescence; activation, % at 9 µM; 87% of 2,300 active; in the data active means activation above about 49%;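 further: HepG2 hepatoma cells carrying a DRE-driven firefly luciferase reporter; 0% = vehicle wells and 100% = reference agonist wells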
PXR act counter = PXR activation, counter-screen for AHR activators; shares compounds with AHR activator; cell-based PXR reporter, luciferase luminescence; activation, % at 11.6 µM; 88% of 2,300 active; in the data active means activation above about 11%;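 further: human hepatoma DPX-2 cells expressing full-length human PXR; 0% = DMSO and 100% = reference agonist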
Active calls of the source: *; . = no result given.

SMILES	DAX1 inh-1	ssDAF12 agonist	hgDAF-12 ag	DAX1 inh-2	hcDAF-12 act	AHR activator	AHR act confirm	PXR act counter
NS(=O)(=O)c1ccc(CNC(=O)c2sccc2-c2ccccc2)cc1	-1	-1	-2	1	-2	1	.	.
CCOc1ccccc1NC(=O)c1ccc2nccnc2c1	0	-1	-2	0	0	83*	109*	.
Cc1c(-c2ccn[nH]2)cc(NC(=O)c2ccc(Cl)cc2)c(=O)n1N	0	-1	-5	.	-1	86*	105*	.
CCOC(=O)C(C)(C)Sc1nc2c(cnn2-c2ccc(F)cc2)c(=O)[nH]1	0	-1	-5	1	-1	0	.	.
N#Cc1ccc(C23OCCN2CCn2nc4ccccc4c23)cc1 (stereo not drawn)	0	0	-3	2	4	103*	109*	95*
Cc1nc(-c2cccnc2)sc1C(=O)Nc1ccc(Cl)cc1	-1	-1	-1	0	0	124*	112*	13*
CCOC(=O)C1(C)CCCN1C(=O)c1ccc(Cl)nc1 (stereo not drawn)	0	-1	-1	.	-1	.	.	.
O=C(Nc1ccc2c(c1)OCO2)c1cc(-c2ccccc2Cl)on1	1	-1	7	1	2	18	.	.
O=C(CCn1c(=S)[nH]c2ccccc2c1=O)NCCSCc1ccccc1	-2	-1	3	0	-1	1	.	.
S=c1[nH]nc(-c2cc(-c3ccccc3)n[nH]2)n1/N=C/c1cccs1	0	-1	-1	-1	1	132*	128*	39*
O=C(Nc1ccc(Cl)c(Cl)c1)c1ccc(Cl)c(Cl)c1	1	1	13*	2	5	168*	159*	33*
CCOCCCNC(=O)C(Cc1ccccc1)NC(=O)c1ccco1 (stereo not drawn)	-1	-2	-1	3	0	0	.	.
C=CCNC(=S)N/N=C/c1ccc(-c2ccc(Br)cc2)o1	-1	-1	8	0	2	81*	132*	19*
O=c1c(-c2ccco2)[n+]([O-])c2ccccc2n1OCc1ccccc1F	1	-1	2	1	-1	9	.	.
O=C(CN1CCCc2ccccc21)N/N=C/c1ccccc1	1	0	1	2	4	87*	25	40*
CCN(CC)CCCNC(=O)c1ccc(CS(=O)(=O)c2ccccc2OC)o1	0	-1	2	2	-1	3	.	.
CC(=O)c1cc(C#N)c(N2CCOCC2)nc1C	0	-1	4	1	0	0	.	.
Cc1nc(/N=C\N(C)C)sc1C(=O)Nc1ccccc1	0	-1	1	1	2	108*	130*	11*
CCOC(=O)C1=C(COC(=O)C2(C)CC2(Cl)Cl)NC(=O)NC1c1ccccc1 (stereo not drawn)	0	-2	1	0	-1	1	.	.
COc1cccc(C2=CC(=O)C[C@H](c3ccc4c(c3)OCO4)C2)c1OC	.	.	.	2	.	120*	109*	148*
C=CCNC(=S)N/N=C/c1cn(C)c2ccccc12	0	-1	-2	.	-1	95*	74*	167*
CCc1cccc(CC)c1NC(=O)CSc1nc2ccc(N3C(=O)C4C5C=CC(C5)C4C3=O)cc2s1 (stereo not drawn)	-2	-2	-6	-3	-3	126*	53*	69*
CC12CCC(C(N)=O)(c3nc4ccccc4nc31)C2(C)C (stereo not drawn)	0	-1	1	0	2	-1	.	.
S=c1[nH]nc(-c2cc(-c3ccco3)[nH]n2)n1-c1ccccc1	0	0	-1	-1	0	88*	96*	18*
O=C(CC1Nc2ccccc2NC1=O)Nc1ccc2c(c1)OCO2 (stereo not drawn)	0	0	8	1	1	153*	137*	24*
SMILES	DAX1 inh-1	ssDAF12 agonist	hgDAF-12 ag	DAX1 inh-2	hcDAF-12 act	AHR activator	AHR act confirm	PXR act counter
CCOC(=O)Cc1cc(-c2ccc(OC)cc2)nc2ccc3ccccc3c12	0	0	1	0	3	129*	108*	16*
Cc1ccc(C)c(NC(=S)c2nc3ccccc3s2)c1	0	1.0*	2	-2	5.8*	83*	135*	14*
COc1ccc(CCn2c(=N)c(C(=O)NCC3CCCO3)cc3c(=O)n4ccccc4nc32)cc1 (stereo not drawn)	-1	-1	2	0	1	-5	.	.
Cc1cccc(OCCn2c(=S)[nH]c3ccccc32)c1	-1	-1	1	0	-1	81*	90*	74*
Cc1cc(-c2n[nH]c(=S)n2/N=C/c2sccc2C)n[nH]1	-1	-2	-3	1	-2	112*	91*	25*
C(=N\Nc1nc2ccccc2s1)/c1ccccn1	-3	-3	-14	.	-5	27	.	.
COc1cc(C#Cc2c(-c3cncn3C)n(C)c3ccc(-c4ccc5[nH]ccc5c4)cc23)cc(OC)c1	0	-1	2	0	-1	105*	80*	28*
COc1ccccc1C(=O)Nc1ccc2c(C)cc(=O)oc2c1	2	0	10	3	2	98*	98*	41*
CC(C)CSC1=NSC2=NC(=O)/C(=C\c3coc4ccccc4c3=O)C(=N)N12	0	0	5	1	1	81*	17	18*
CCOC(=O)N1CCC(NC(=O)c2cccn3c(=O)c4cc(Br)ccc4nc23)CC1	1	-2	-2	-1	1	90*	111*	18*
COc1ccc(C(=O)Nc2ccccn2)cc1	0	-1	0	0	-1	2	.	.
CC(C)NC(=O)C(=O)NCCCN1CCOCC1	1	-1	3	0	0	0	.	.
CCCOc1ccccc1NC(=O)c1ccc(N)cc1	0	-1	-1	-1	-2	101*	117*	47*
O=C(Nc1cccc2c1C(=O)NC2=O)c1ccccc1[N+](=O)[O-]	0	-1	1	1	1	0	.	.
Cc1ccc2nc(-c3cccc(NC(=O)c4ccco4)c3)[nH]c2c1	1	0	2	2	3	91*	92*	16*
N=C1S/C(=C\c2ccco2)C(=O)N1c1nccs1	0	-1	7	3	2	112*	111*	10*
CCn1nc(C)c(Br)c1Nc1ccc(Br)cc1	0	-1	-3	2	-1	0	.	.
CCCN(C(=S)Nc1ccccc1)C1CCS(=O)(=O)C1 (stereo not drawn)	0	-1	2	0	-1	-1	.	.
Cc1cc(C)cc(NC(=O)N2CCCN(Cc3c(F)cccc3Cl)CC2)c1	0	-1	0	-1	-1	-6	.	.
